Among all 300,000 compounds or so, about 37,000 (12%) were called active. This is one part of a sample in which actives are shown more often than they occur. A number with no mark means an inactive call. No stated cut-off is given here; in the data, active means max response mostly above about 13% (no sharp cut-off); inactive means mostly below about 14%.

A short description of the experiment: Cycloheximide Counterscreen for Small Molecule Inhibitors of Shiga Toxin. Further: read at 38.3 µM for the half of the compounds with a filed dose; 0% is about no effect. To be noted: cell reporter, cycloheximide protein synthesis inhibition counterscreen; hits give high values. (In general: A counterscreen serves to expose hits that act by an unwanted route or on another target.)
For the molecule `Cc1ccc(NC(=O)C(CC(=O)O)C2CCCO2)c(C)c1` (stereo not given), the max response is -2.11%.

Consider `O=C(/C=C/c1ccccc1)c1ccccc1O`, for which the max response was 29.3% (active).

Consider `Cc1ccc(C(=O)COC(=O)CCN2C(=O)C3C4CCC(C4)C3C2=O)cc1C` (stereo not given), for which the max response was 11.1%.

Take `O=C(Cc1ccccc1Cl)N1CCOCC1`: the max response was -3.01%.

As for `Cc1ccc2nc(NC(=O)C3CCN(S(=O)(=O)c4ccc5c(c4)oc(=O)n5C)CC3)sc2c1`, the max response was -6.17%.

`O=C(O)CCC(=O)N(Cc1ccco1)c1nc(-c2ccccc2)cs1`: the max response was -1.24%.

`CC(C)(C)OC(=O)CNC(=O)c1[nH]cnc1C(=O)N[C@@H](Cc1ccccc1)C(=O)OCc1ccccc1`: the max response is -1.14%.

For the molecule `N/C(=N\OC(=O)CC1CCCCC1)c1ccccc1`, the max response was 40.4% (active).

As to `CCOC(=O)c1[nH]c2ccc(OC)cc2c1NC(=O)CCN1CCN(Cc2ccccc2)CC1`, the max response was 2.39%.

As for `CCOC(=O)C1(Cc2ccccc2C)CCCN(S(C)(=O)=O)C1` (stereo not given), the max response is 2.45%.

Turning to `CS(=O)(=O)N(C(=O)NC(=O)NC1CCS(=O)(=O)C1)C1CCCCC1` (stereo not given), the max response is -1.14%.

For the molecule `O=C(Nn1c(SCc2ccc([N+](=O)[O-])cc2)nc2ccccc2c1=O)c1ccc(F)cc1`, the max response is 116% (active).

As to `Cc1ccc(S(=O)(=O)CCC(=O)OCc2ccccc2)cc1`, the max response is 0.648%.

Regarding `S=C(NCCCc1cnc[nH]1)NCCCN(Cc1ccc(Cl)c(Cl)c1)c1ccc(Br)cn1`, the max response was -1.98%.

With `C=CCNC(=S)/N=c1/ccccn1Cc1ccccc1`, the max response is 1.08%.

With `Cc1nn2c(NCCN(C)C)c3c(nc2c1-c1ccccc1)CCC3`, the max response was -2.49%.

For the molecule `Cc1cccc(-c2nc(Nc3ccc(O)cc3)c3ccccc3n2)c1`, the max response was -0.236%.

Take `O=Cc1ccc(Oc2cccc(C(F)(F)F)c2)nc1`: the max response was 15%.

In the case of `Cc1occc1C(=O)Nc1nnc(-c2ccncc2)s1`, the max response was 15.8%.

In the case of `S=c1[nH]cc(-c2ccc(Cl)cc2)n1-c1ccccc1`, the max response was 9.09%.

Regarding `COc1ccc(N=Cc2c(O)[nH]c3ccccc23)cc1OC`, the max response was 43.7% (active).

In the case of `COc1ccc(Nc2ncnc3ccc(OC)cc23)cc1`, the max response was 4.47%.

As to `Cc1ccc(CNC(=O)CCC(=O)N2CC(C)Sc3ccccc32)cc1` (stereo not given), the max response was -1.08%.

Consider `Cc1cc(O)c(NC(=O)c2ccc(C)c([N+](=O)[O-])c2)cc1C`, for which the max response was 40.4% (active).

`CC(=O)Oc1cccc(C(=O)Nc2ccccc2NC(=O)c2cccc(OC(C)=O)c2)c1`: the max response was 4.65%.

As for `COCCCNC(=S)NNC(=O)C(O)(c1ccccc1)c1ccccc1`, the max response was -2.66%.

`Cc1cccc(Nc2nc3c(S(=O)(=O)c4ccccc4)nnn3c3ccccc23)c1C`: the max response is -2.93%.

With `COc1ccccc1OCC(=O)Nc1c2c(nn1-c1ccc(F)cc1)CS(=O)(=O)C2`, the max response is -3.21%.

As to `C=CCN(C(=O)Nc1ccc2c(c1)nc(C)n2C)c1ccccc1`, the max response was 32.3% (active).

Consider `O=C(COC(=O)c1ccco1)NCc1ccc(Cl)cc1`, for which the max response was 4.34%.

In the case of `COc1ccc(C)cc1NC(=O)Nc1ccccc1SC`, the max response is 0.774%.

Take `Cc1nnc(SC(C)C(=O)Nc2ccc(S(=O)(=O)NC3CCCCC3)cc2)s1` (stereo not given): the max response is -4.95%.

On to `CC(Oc1ccc(F)cc1)C(=O)N1CCN(c2ncccn2)CC1` (stereo not given), for which the max response was -2.63%.

As to `C=C(C)C(=O)Nc1cccc(C(C)=O)c1`, the max response is -4.07%.

In the case of `CCn1c(=O)c(C(=O)NCc2ccc3c(c2)OCO3)c(O)c2ccccc21`, the max response is -2.8%.

For `CCOc1ccc(OCCSc2nc3ccccc3n2CC(=O)O)cc1`, the max response is -2.45%.

Take `COc1ccc2c(c1OC)C(=O)OC2Nc1nc(-c2ccccc2)cs1` (stereo not given): the max response was 38.5% (active).

`Cc1cc(C(=O)COc2ccccc2[N+](=O)[O-])c(C)n1-c1cccc(S(=O)(=O)N2CCOCC2)c1`: the max response is 0.979%.

For the molecule `O=C(N/N=C\c1ccc(Br)cc1)c1ccc(Cn2cccn2)o1`, the max response is 19.8% (active).

Consider `CCOC(=O)N1CCN(C(=S)Nc2ccc(C)cc2C)CC1`, for which the max response was -5.54%.

For the molecule `Cc1ccc(Cl)cc1NC(=O)CN1CCN(S(=O)(=O)N2CCOCC2)CC1`, the max response was -6.26%.

For `Cn1c(=N)n(CC(O)c2ccccc2)c2ccccc21` (stereo not given), the max response is 70.1% (active).

Turning to `O=C(Nc1cccnc1)c1cc([N+](=O)[O-])ccc1Cl`, the max response is -2.56%.

As to `COc1ccc(CC(NC(C)=O)C(=O)NC2CCN(C(=O)C3CC3)CC2)cc1OC` (stereo not given), the max response is -7.16%.

For `COc1ccc(C(=O)NNC(=O)c2cnccn2)cc1[N+](=O)[O-]`, the max response was 1.13%.

Turning to `Cc1ccc(N2C(=O)SC(N(CC(=O)O)c3ccc(C)cc3)C2=O)cc1` (stereo not given), the max response is 5.36%.

Consider `CSc1cccc(NC(=O)CSc2ccccc2)c1`, for which the max response was 39.6% (active).

With `COc1ccc(C(=O)C2CCCN(Cc3cccn3-c3ccccn3)C2)c(C)c1` (stereo not given), the max response is -2.02%.

With `Cc1ccc(C(=O)Oc2ccc(C(=S)N3CCOCC3)cc2)cc1`, the max response is -3.19%.

In the case of `O=C(NCCCN1CCCCCC1)c1ccc(N2CCCC2=O)cc1`, the max response is -4.57%.

As for `Cc1ccc2c(N)c(C(=O)c3ccccc3)sc2n1`, the max response is 29% (active).

Consider `Cc1ccc(-n2c(C)cc(C(=O)CSc3nnc4ccccn34)c2C)cc1`, for which the max response is 39.3% (active).

For `O=c1c2ccccc2nc2n1C(CSCc1cccc(C(F)(F)F)c1)CS2` (stereo not given), the max response is 1.18%.

On to `O=C(COc1cccc2ccccc12)Nc1cc(S(=O)(=O)N2CCOCC2)ccc1N1CCOCC1`, for which the max response is 7.56%.

As to `COCCNC(=O)c1ccc(S(=O)(=O)c2ccc(Cl)cc2)c(NC(C)=O)c1`, the max response is -7.19%.

Regarding `CCOCCCNc1c(CC)c(C)c(C#N)c2nc3ccccc3n12`, the max response was -2.64%.

With `O=C(O)c1ccc2c(=O)n3c(nc2c1)/C(=C/c1ccc(Cl)c([N+](=O)[O-])c1)CC3`, the max response was -1.06%.

In the case of `O=C(CNC(=O)[C@@H]1Cc2ccccc2CN1)NC1CCCCC1`, the max response was 1.46%.

Consider `CCOc1ccc(C(=O)Nc2ccc(S(=O)(=O)Nc3cc(C)on3)cc2)cc1`, for which the max response was -5.61%.

As to `COc1cccc(NC(=O)Nc2nnc(N3CCCCC3C)s2)c1` (stereo not given), the max response is 43.6% (active).

For the molecule `CCOC(=O)c1ccc(NC(=O)c2cc(=O)[nH]c3ccccc23)cc1`, the max response was -2%.

Regarding `Cc1ccccc1-c1n[nH]c(=S)n1C`, the max response is 6.29%.

On to `CC(C)[C@H](NC(=O)N1CCn2c1nc1ccccc12)C(=O)NC1CC1`, for which the max response was 12.8% (active).

In the case of `Cc1ccccc1Nc1nc(N)nc(CN2CCN(c3ccccn3)CC2)n1`, the max response is 0.552%.

In the case of `COC(=O)c1cc(NC(=O)c2cccnc2)ccc1N1CCOCC1`, the max response is -2.96%.

Turning to `CC(C)Cc1ccc(C(C)C(=N)N)cc1` (stereo not given), the max response is -2.08%.

Regarding `CCCC(=O)Nc1ccc2c(c1)nc1n2CCSC1`, the max response was 24.1% (active).

As for `Cc1ccccc1-n1nc(C)c2cc(C(=O)NC3CC3)sc21`, the max response was 13.7%.

Regarding `COc1cc(/C=N/Nc2nc3ccccc3s2)ccc1O`, the max response was 72.3% (active).

On to `COc1cccc(Nc2nc(N)c([N+](=O)[O-])c(NCc3ccco3)n2)c1`, for which the max response was 19.4% (active).

On to `CCCCCCN=C(CC)c1c(O)n(CCCC)c(=O)[nH]c1=O`, for which the max response was -2.56%.

Regarding `O=C(N/N=C/c1c(O)n(C2CC2)c(=S)[nH]c1=O)c1ccccc1`, the max response was 38.1% (active).

`COCCCn1c(-c2cccs2)nc2nc3ccccc3nc21`: the max response is 8.97%.

In the case of `Cc1ccccc1NC(=S)NC(=O)Cc1ccc(Cl)cc1`, the max response was -2.71%.

In the case of `CCOC(=O)c1ccc(NC(=O)CSc2ncccn2)cc1`, the max response is 26.6% (active).

Consider `COC(=O)c1ccc(/C=C2/C(=O)Oc3ccccc32)cc1`, for which the max response was -4.87%.

On to `O=C(CSc1nnc(-c2ccco2)n1Cc1ccccc1)NC(=O)NCc1ccco1`, for which the max response was 9.36%.

Regarding `Cc1cccc(C(=O)Nc2ccccc2N2CCN(c3ccc(F)cc3)CC2)c1`, the max response is -0.148%.

In the case of `NC(=O)Nc1cccc(C(F)(F)F)c1`, the max response is 0.977%.

Take `Cc1ccc(C)c(NC(=S)NCC(c2cccnc2)N2CCOCC2)c1` (stereo not given): the max response was -3.15%.

Take `N#Cc1nc(Cc2ccccc2)oc1NCCc1ccccc1`: the max response was 39.2% (active).

For the molecule `c1ccc2c(c1)CCc1snnc1-2`, the max response was -1.75%.

In the case of `COc1cccc(Nc2nnc(SCC(=O)N3CC(=O)Nc4ccccc43)s2)c1`, the max response is -2.67%.

`Cc1nn(C)c(C)c1Sc1ccccc1N`: the max response is 1.39%.

As for `Cc1cccc(C2c3[nH]c4ccccc4c3CCN2C(=O)c2cc(-c3cccn3C)n[nH]2)n1` (stereo not given), the max response was -3.03%.

As for `CCCCNC(=O)c1cn(CC)c2cc(N3CCN(C(=O)c4ccco4)CC3)c(F)cc2c1=O`, the max response was -2.67%.

In the case of `CCC(C)Sc1nc2c(cnn2-c2ccc(F)cc2)c(=O)[nH]1` (stereo not given), the max response was 3.85%.

Consider `Cc1ccc2nc(C)cc(N/N=C/c3ccc(F)cc3)c2c1`, for which the max response was -2.09%.

Turning to `Cc1nc(N2CCN(c3ccccn3)CC2)c2c(C)c(C(=O)Nc3ccc(F)cc3)sc2n1`, the max response was 1.78%.

In the case of `O=C(c1cn(-c2ccccc2)nc1-c1cc2ccccc2oc1=O)N1CCOCC1`, the max response was 6.82%.

Consider `COc1ccc(NC(=S)SC)cc1OC`, for which the max response was -3.14%.

Take `CNC(=O)n1ccc(C(=O)N2CCCCC2)n1`: the max response is 1.48%.

`c1ccc(CSCCc2ccncc2)cc1`: the max response is 7.75%.

On to `O=C(O)c1ccc(Cn2c(=S)[nH]c3cc(Cl)ccc3c2=O)cc1`, for which the max response was -2.92%.

On to `O=C1c2ccccc2-c2ncnc3c(N4CCOCC4)cc(N4CCOCC4)c1c23`, for which the max response is -4.86%.

The values above are taken from PubChem BioAssay AID2314 (National Center for Advancing Translational Sciences (NCATS), 2010).
